# Source: PubChem BioAssay
# Rows were chosen to be rich in hits. Some 2.4% of all compounds tested hit in one or more screens of this group.
# Pol kappa inh – qHTS for Inhibitors of Polymerase Kappa; DNA polymerase kappa (Homo sapiens), Q9UBT6; Potency, µM (top dose mostly 107 µM), for inactives: top-dose activity, negative = inhibition, usual class: inhibitors; AID 588579, 2011; 0.53% of 400,000 active; purified Pol kappa, fluorescent DNA synthesis assay, 10 min; further: on the % scale 0 is the no-effect control and ±100 the full control effect
#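 Pol kappa 10 nM + cpd, 15 min RT; start w/ substrate 50 nM final; fluorescence kinetic read, 0 and 10 min. Neg ctrl: buffer, no enzyme.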
# Pol iota inh – qHTS for Inhibitors of Polymerase Iota | DNA polymerase iota (Homo sapiens), Q9UNA4 | Pol iota fluorescent replication assay, 10 min | Potency, µM (top dose mostly 115 µM), for inactives: top-dose activity, negative = inhibition, hits mostly inhibitors | 1% of 390,000 active | AID 588590, 2011
#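 Pol iota at 10 nM preincubated 15 min with compounds at room temperature; reaction started with fluorescent substrate, 50 nM final. Fluorescence read kinetically at 0 and 10 min; buffer-only wells as negative control.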
# POLH inh – qHTS for Inhibitors of Polymerase Eta; recombinant Pol eta, fluorescent DNA replication assay; 1.2% of 390,000 active; AID 588591, 2011; DNA polymerase eta (Homo sapiens), Q9Y253; Potency, µM (top dose mostly 114 µM), inactives show at the top dose activity change, negative = inhibition, actives largely listed as inhibitors; further: on the % scale 0 is the no-effect control and ±100 the full control effect
#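 Pol eta at 10 nM preincubated with compounds 15 min at room temperature; reaction started with fluorescent substrate (50 nM final) and read kinetically at 0 and 10 min.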
# WRN inhibitor – qHTS for Inhibitors of WRN Helicase. WRN helicase unwinding, fluorescent forked duplex, kinetic. Bifunctional 3'-5' exonuclease/ATP-dependent helicase WRN (Homo sapiens), Q14191. 0.46% of 360,000 active. Potency, µM (top dose mostly 114 µM), for the others: at the highest dose activity change, negative = inhibition, actives largely listed as inhibitors. AID 651768, 2012; further: on the % scale 0 is the no-effect control and ±100 the full control effect; nearly all actives have a fitted effect of over 55% in size
# Target sequence (Q14191 whole entry, looked up): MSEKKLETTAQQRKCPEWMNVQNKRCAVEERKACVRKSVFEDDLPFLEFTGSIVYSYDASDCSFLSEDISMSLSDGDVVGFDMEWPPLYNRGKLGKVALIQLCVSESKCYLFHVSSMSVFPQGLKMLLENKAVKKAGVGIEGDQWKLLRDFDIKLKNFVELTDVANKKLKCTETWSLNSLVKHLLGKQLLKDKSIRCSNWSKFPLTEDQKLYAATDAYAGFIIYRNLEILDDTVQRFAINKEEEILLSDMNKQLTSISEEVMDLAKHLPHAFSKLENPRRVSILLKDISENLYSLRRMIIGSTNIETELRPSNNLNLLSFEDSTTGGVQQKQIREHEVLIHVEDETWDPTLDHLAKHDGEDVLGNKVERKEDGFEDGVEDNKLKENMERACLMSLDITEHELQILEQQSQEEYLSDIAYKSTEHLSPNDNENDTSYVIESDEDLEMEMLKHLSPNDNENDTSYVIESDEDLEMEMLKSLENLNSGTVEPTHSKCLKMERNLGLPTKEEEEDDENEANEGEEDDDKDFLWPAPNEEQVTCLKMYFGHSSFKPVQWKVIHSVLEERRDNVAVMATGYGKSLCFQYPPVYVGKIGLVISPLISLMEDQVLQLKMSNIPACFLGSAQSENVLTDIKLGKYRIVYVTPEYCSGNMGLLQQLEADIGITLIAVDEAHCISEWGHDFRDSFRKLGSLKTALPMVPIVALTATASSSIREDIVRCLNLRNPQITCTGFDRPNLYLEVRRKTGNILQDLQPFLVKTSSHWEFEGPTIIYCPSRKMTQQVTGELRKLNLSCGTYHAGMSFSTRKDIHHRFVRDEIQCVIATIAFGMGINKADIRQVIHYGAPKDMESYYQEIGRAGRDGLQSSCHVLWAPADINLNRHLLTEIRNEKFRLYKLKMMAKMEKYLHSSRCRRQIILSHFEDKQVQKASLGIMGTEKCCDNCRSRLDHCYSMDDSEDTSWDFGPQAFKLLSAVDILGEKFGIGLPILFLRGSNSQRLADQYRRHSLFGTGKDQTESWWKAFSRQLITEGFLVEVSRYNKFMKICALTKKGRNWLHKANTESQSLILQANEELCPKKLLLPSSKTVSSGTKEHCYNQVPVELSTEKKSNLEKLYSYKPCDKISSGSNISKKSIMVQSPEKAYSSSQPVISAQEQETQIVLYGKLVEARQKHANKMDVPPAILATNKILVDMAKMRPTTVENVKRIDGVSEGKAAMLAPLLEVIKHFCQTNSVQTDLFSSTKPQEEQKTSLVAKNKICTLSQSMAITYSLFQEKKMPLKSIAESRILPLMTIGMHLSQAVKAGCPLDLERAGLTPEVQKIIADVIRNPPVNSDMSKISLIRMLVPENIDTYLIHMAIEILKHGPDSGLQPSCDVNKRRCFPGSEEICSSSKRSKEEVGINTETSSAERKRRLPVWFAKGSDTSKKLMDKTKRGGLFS
#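 Enzyme (20 nM final) and test compound sit together 15 min at room temperature before substrate addition. Substrate is a single-forked duplex oligonucleotide (100 nM) labelled with fluorophore and quencher, with 2 mM ATP; helicase unwinding raises red fluorescence, read kinetically.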
# POLB inh – qHTS Assay for Inhibitors of DNA Polymerase Beta. 1.3% of 340,000 active. Pol beta primer extension/strand displacement, fluorescence kinetic. Potency, µM (titrated, usually from 114 µM), for inactives: at the highest dose activity change, negative = inhibition, hits mostly inhibitors; further: on the % scale 0 is the no-effect control and ±100 the full control effect
#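 Pol beta (10 nM) was preincubated with compound for 15 min at room temperature. The reaction was then started with 50 nM substrate and read immediately and after a further 10 min at room temperature.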
# FEN1 inhibitor – qHTS Assay for the Inhibitors of Human Flap endonuclease 1 (FEN1); P39748; Recombinant FEN1 flap cleavage, fluorescence, 15 min; Potency, µM (titrated, usually from 114 µM), for inactives: at the top dose activity change, negative = inhibition, hits mostly inhibitors; 0.35% of 390,000 active; further: on the % scale 0 is the no-effect control and ±100 the full control effect; nearly all actives have a fitted effect of over 65% in size
#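 In this screen, 50 nM flap DNA substrate was added to 10 nM FEN1 pretreated with compound for 15 min at room temperature; cleavage was followed with reads at 0 and 15 min, and Hill fitting gave concentration–response parameters.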
# * hit, by the source's call; ? = inconclusive; . = no result given; ! = not active in a repeat; [ ] = remark or other dose. The call rests on the fitted dose curve; in most records, active means well fitted curve in the direction sought with a large enough effect; inconclusive means small, poorly fitted or top-dose-only effect, or another doubt; inactive means no such curve, though single readings can be large; an effect the other way counts as inactive or inconclusive. Potency means the concentration at half of the fitted maximal effect.
SMILES,Pol kappa inh,Pol iota inh,POLH inh,WRN inhibitor,POLB inh,FEN1 inhibitor
COc1ccc(-c2nc3ccc(NC(C)=O)cc3c(=O)n2Cc2cccc(Cl)c2)cc1COc1ccc(NC(C)=O)cc1,?,?,.,.,.,79µM*
COc1ccc(N=C2NC(=O)/C(=C/C=C/c3ccccc3)S2)cc1,-5%,142%,-16%,-11%,37%,-8%
COc1ccccc1NC(=O)CCc1nnc2ccc(NCc3ccco3)nn12,-19%,?,-16%,-2%,-14%,4%
O=C(COc1ccccc1[N+](=O)[O-])OCCCOC(=O)COc1ccccc1[N+](=O)[O-],-2%,-14%,-6%,-31%,13%,0%
COC(=O)CCC(=O)OC1(C)C(=O)C2=CN(CC(C)C)C(c3ccc(OC)cc3)=CC2=C(Br)C1=O (configuration not stated),.,.,.,.,5%,.
O=C(Cc1nnc(NC(=O)c2ccccc2)s1)N/N=C/c1ccc(O)cc1,-8%,?,-22%,-6%,25µM*,-10%
Clc1ccccc1-c1nc(NCc2cccs2)c2ccccc2n1,32µM*,.,.,.,.,.
NC1CCc2ccccc21 (configuration not stated),1%,-1%,.,.,.,-4%
CCOC(=O)c1cnc(-n2[nH]c(C)c(Cc3ccccc3)c2=O)[nH]c1=O,-3%,?,?,-17%,3.2µM*,3%
COc1cc(/C=C2\SC(=O)N(c3ccccc3Cl)C2=O)cc([N+](=O)[O-])c1O,-12%,?,56µM*,-16%[11.6 µM],89µM*,?
COc1cc(/C=C2\SC(=O)N(CC(=O)Nc3ccccc3F)C2=O)cc(Cl)c1O,?,?,50µM*,-8%[57.1 µM],?,-31%
N#CCCn1cc(CNCc2cccnc2)c(-c2ccccc2)n1,-1%,-1%,.,.,.,-17%
COC(=O)C(C(C)=O)C1=C/C(=N\S(=O)(=O)c2ccc(C)cc2)c2ccccc2C1=O (configuration not stated),-10%,34%,-11%,-18%,-2%,-16%
O=C(/C=C/c1ccco1)OCc1nnc(-c2ccc(Cl)cc2)o1,-22%,?,-12%,-18%,35µM*,-6%
Cc1nc([N+](=O)[O-])cn1CC(=O)c1ccc2c(c1)OCCO2,9%,-8%,.,.,.,-5%
Cc1nnc(N2CCC(C(=O)NCc3ccc(F)cc3)CC2)c2nn(-c3ccc(Cl)cc3)c(C)c12,-13%,27%,-28%,.,79µM*,16%
O=C1c2ccccc2NC(c2ccccc2OCc2ccccc2)N1Cc1ccco1 (configuration not stated),-2%,-5%,.,.,.,?
C=CCn1c(SCC(=O)NCC2CCCO2)nc2scc(-c3ccccc3)c2c1=O (configuration not stated),-5%,-1%,-13%,4%,2%,-2%
CC1CCC(C(=O)NC(C(=O)OCC(=O)c2ccc(Br)cc2)C(C)C)CC1 (configuration not stated),-1%,14%,-12%,.,-11%,12%
Cc1ccc(C(C)C)c(OCCSc2nc(-c3cccs3)nc3cc(=O)[nH]n23)c1,-20%,-26%,?,.,?,-35%
Cc1nnc(N/N=C\c2ccc(-c3cccc(C(=O)O)c3)o2)n1N,?,2.5µM*,?,-28%,?,-13%
Cc1ccc(S(=O)(=O)N(Cc2nc(-c3cccc(C)c3)no2)C2CCCCC2)cc1,1%,18%,-18%,.,20%,-9%
O=C(CN1C(=O)S/C(=C\c2ccc(O)c([N+](=O)[O-])c2)C1=O)Nc1ccc(N2CCOCC2)cc1,-8%,-10%,2%,-9%,1%,15%
C=CC[n+]1c(/C=C2\C=Cc3cc(C)ccc3N2CC)ccc2ccccc21,?,?,?,50µM*,32µM*,40µM*
O=C(COC(=O)/C=C/c1ccc(F)cc1)NCc1ccco1,-9%,46%,-14%,-2%[57.1 µM],5%,-9%
SMILES,Pol kappa inh,Pol iota inh,POLH inh,WRN inhibitor,POLB inh,FEN1 inhibitor
O=C(Nc1cccc([N+](=O)[O-])c1)c1ccc2nc(N3C(=O)CCC3=O)sc2c1,-22%,12%,-11%,45µM*,21%,-19%
Cc1ccc(SC[C@H](Cc2ccccc2)N2CC[C@@H](C(C)(C)C)CCC2=O)cc1,-13%,4%,.,.,.,-11%
O=C(O)C(Cc1ccccc1)N1C(=O)/C(=C/c2cccc3ccccc23)SC1=S (configuration not stated),.,.,.,.,32µM*,.
Cc1cc(C(=O)CSc2nc3ccc(Cl)cc3[nH]2)c(C)n1Cc1ccco1,?,22µM*,-1%,-14%,.,2%
COc1ccc(CC(N)C(=O)N[C@H]2[C@@H](O)[C@H](n3cnc4c(N(C)C)ncnc43)O[C@@H]2CO)cc1 (some centres not stated),-13%[60.1 µM],.,.,.,.,.
COc1ccccc1CNc1cc(-c2ccccc2)nc2nncn12,-4%,-3%,-12%,.,39%,-13%
O=C(N/N=C/C(Cl)=C/c1ccc([N+](=O)[O-])cc1)C(=O)Nc1cccc(C(=O)O)c1,12%,?,50µM*,-6%,?,-17%
COc1ccc(CC(=O)O)cc1O,-6%,-35%,-4%,0%,15%,-10%
O=S(=O)(/N=S1/CC=CCN1S(=O)(=O)c1ccccc1)c1ccccc1 (configuration not stated),-16%,-1%,-5%,45µM*,11%,?
Cc1ccccc1NC(=O)c1sc2nc3c(c(-c4ccco4)c2c1N)CCC3,-20%,?,?,-18%,16%,11%
O=c1/c(=C/c2ccco2)sc2n1CN(c1ccccc1)CN=2,-5%,?,-11%,-9%,2%,-5%
O=[N+]([O-])c1cc(S(=O)(=O)Nc2ccc(Cl)cc2)ccc1N/N=C/c1ccncc1,-5%,-8%,3%,7%,10%,-11%
Cc1ccc2ccc3cc(C(=O)Nc4ccc(C)c(F)c4)nc3c2[nH]1,-15%,89µM*,-11%,.,?,-16%
